# Source: ChEMBL document CHEMBL4513146, “CO-ADD screening of Karazin Kharkiv National University (Ukraine) compounds”
# Results with a measured potency or affinity are listed apart.
# Legend:
# [1] = test system: Staphylococcus aureus; conditions: Concentration 32 ug.mL-1;; ASSAY_TEST Inhibition of Bacterial Growth; detection method Absorption (OD600); MEDIA CAMHB; plate type 384well; NBS; CORNING #3640; time 18 hr
# [2] = test system: Escherichia coli; conditions: Concentration 32 ug.mL-1;; ASSAY_TEST Inhibition of Bacterial Growth; detection method Absorption (OD600); MEDIA CAMHB; plate type 384well; NBS; CORNING #3640; time 18 hr
Compound,Inhibition [1] [%],Inhibition [2] [%]
Cc1nnc2c(SCC(=O)Nc3ccc(C#N)cc3)nc3ccccc3n12,-1.63,-2.61
CC(C)CCNC(=O)Cn1nc2n(Cc3ccco3)c(=O)c3sccc3n2c1=O,8.27,0.93
CCOc1ccc(NC(=O)Cn2nc3c4c5c(sc4ncn3c2=O)CCCC5)cc1,-17.71,0.82
COc1cc(NC(=O)Cn2nc3ccc(SC(C)(C)C)nn3c2=O)cc(OC)c1OC,10.38,1.07
Cc1ccc(Oc2nccn3c(=O)n(CC(=O)Nc4ccc(C)cc4Br)nc23)cc1,4.05,-2.42
O=C(CSc1nnc2c(=O)n(-c3ccccc3)ccn12)N1CCN(c2ccc(F)cc2)CC1,7.73,-1.4
Cc1ccc(-c2ccc3nn(Cc4cccc(F)c4)c(=O)n3n2)cc1C,7.67,1.83
Cc1ccc(Sc2nccn3c(=O)n(CC(=O)N4CCN(c5ccc(F)cc5)CC4)nc23)c(C)c1,-13.09,-20.44
Cc1ccc(Cl)cc1NC(=O)Cn1c(=O)c2nnc(C(C)C)n2c2ccccc21,2.92,-2.02
CCOc1ccc(NC(=O)Cn2nc3c4cc(-c5ccc(C)cc5)nn4ccn3c2=O)cc1,9.82,2.19
Cc1ccc(Oc2nccn3c(=O)n(CC(=O)Nc4cccc(Cl)c4)nc23)cc1,-3.9,-9.06
Cc1ccc(-c2ccc3nn(Cc4ccc5c(c4)OCO5)c(=O)n3n2)cc1C,-7.66,-8.33
CC(C)c1nnc2c(SCC(=O)Nc3ccc(Br)cc3F)nc3ccccc3n12,6.04,-1.36
COc1cc(NC(=O)Cn2nc3c4c5c(sc4ncn3c2=O)CCCC5)cc(OC)c1OC,7.91,-3.63
Cc1ccc(Oc2nccn3c(=O)n(CC(=O)Nc4ccccc4Br)nc23)cc1,10.09,-0.96
CCc1nnc2c(SCC(=O)Nc3cccc(Br)c3)nc3ccccc3n12,1.73,-7.45
CCc1nnc2ccc(S(=O)(=O)N(Cc3ccc(OC)cc3)c3ccc(F)cc3)cn12,4.6,-5.2
COc1cccc(-n2ccn3c(SCC(=O)NC(C)C)nnc3c2=O)c1,11,-7.26
COc1cccc(Oc2nccn3c(=O)n(CC(=O)NC4CCCCC4)nc23)c1,3.01,-4.58
O=C(CSc1nnc2c(=O)n(-c3ccc(F)cc3)ccn12)N1CCN(c2ccc(F)cc2)CC1,9.4,-2.88
Cc1ccc(NC(=O)Cn2nc3c(Oc4ccccc4)nccn3c2=O)c(Cl)c1,0.38,-2.7
COc1cc(NC(=O)Cn2nc3ccc(SCc4ccc(Cl)cc4)nn3c2=O)cc(OC)c1,-3.52,-10.62
O=c1c2nn(Cc3c(F)cccc3Cl)c(=O)n2ccn1-c1ccccc1,-4.83,2.37
COC(=O)c1ccc(NC(=O)Cn2nc3c(Oc4cccc(OC)c4)nccn3c2=O)cc1,10.83,-2.01

Compound,Inhibition [1] [%],Inhibition [2] [%]
O=S(=O)(c1ccc2nncn2c1)N(Cc1cccc(Cl)c1)c1ccccc1,11.21,-3.7
COc1cccc(-n2ccn3c(SCC#N)nnc3c2=O)c1,16.24,0.96
COc1ccc(CN(c2ccc(F)cc2)S(=O)(=O)c2cccn3cnnc23)cc1F,11.25,-4.31
Cc1cccc(NC(=O)Cn2nc3c(SC4CCCCC4)nccn3c2=O)c1C,2.67,2.06
Cc1ccc(Cl)cc1NC(=O)CSc1nnc2c(=O)n(-c3ccccc3)ccn12,7.91,-1.12
Cc1ccc(-c2cc3c4nn(CC(=O)Nc5ccc6c(c5)OCCO6)c(=O)n4ccn3n2)cc1C,13.07,-3.26
O=c1c2nnc(SCc3ccccc3F)n2ccn1-c1ccc(F)cc1,19.41,-3.23
COc1cccc(-n2ccn3c(SCc4ccc(F)cc4)nnc3c2=O)c1,5.89,-10.24
Cc1cc(C)cc(Nc2nc(C)cc3nn(CC(=O)NC4CCCCC4)c(=O)n23)c1,14.04,-1.15
COc1ccc(N(Cc2cccc(Cl)c2)S(=O)(=O)c2ccc3nncn3c2)cc1,-10.84,-8.34
Cc1cccc(Sc2nc3ccccc3n3c(=O)n(CC(=O)Nc4c(C)cc(C)cc4C)nc23)c1,8.94,-2.19
COc1cccc(NC(=O)Cn2nc3c(Oc4cccc(OC)c4)nccn3c2=O)c1,-17.16,2.27
COc1ccc(CNC(=O)Cn2nc3c4cc(-c5ccc(Cl)cc5)nn4ccn3c2=O)cc1,6.34,4.2
COc1cccc(N(Cc2ccc(F)cc2)S(=O)(=O)c2ccc3nncn3c2)c1,-0.47,-9.93
COc1ccc(NC(=O)Cn2nc3nc(N4CCOCC4)ccn3c2=O)cc1F,-2.35,-9.58
CC(C)CCn1c(=O)c2ccc(C(=O)NC3CCCC3)cc2n2c(=S)[nH]nc12,-2,-7.9
O=C(Cn1nc2ccc(-c3ccccc3)nn2c1=O)Nc1ccc(F)cc1,1.63,-4.86
CN(C(=O)Cn1nc2nc(Nc3ccc(F)cc3)ccn2c1=O)c1ccccc1,-13.79,-1.66
COc1ccccc1CNC(=O)CSc1nnc2c3cc(-c4ccc(C)cc4)nn3ccn12,-5.58,-8.49
Cc1ccc(NC(=O)Cn2nc3ccc(SCc4ccc(Cl)cc4)nn3c2=O)cc1,-0.24,-6.34
CC(C)CCn1c(=O)c2sccc2n2c(=O)n(CC(=O)NC(C)C)nc12,-2.24,-10.46
CC(C)c1nnc2c(SCC(=O)N3CCN(c4ccc(F)cc4)CC3)nc3ccccc3n12,10.21,-1.94
COc1ccc(NC(=O)Cn2nc3c(Sc4ccccc4)nccn3c2=O)cc1Cl,-4.6,-4.12
COc1cccc(-n2ccn3c(SCC(=O)Nc4ccc(Cl)cc4)nnc3c2=O)c1,16.43,-13.45

Compound,Inhibition [1] [%],Inhibition [2] [%]
O=C(Cn1nc2c3c4c(sc3ncn2c1=O)CCCC4)NCc1ccccc1Cl,-19.92,0.09
COc1ccc(NC(=O)Cn2nc3c(Oc4ccccc4)nccn3c2=O)cc1,9.87,-1.88
Cc1ccc(-c2cc3c4nn(CC(=O)NCc5ccccc5)c(=O)n4ccn3n2)cc1C,-8,-9.14
COc1cc(NC(=O)C(C)Sc2nnc3c(=O)n(-c4ccccc4OC)ccn23)cc(OC)c1 (centres undefined),15.1,-4.09
CCOc1ccccc1CNC(=O)CCc1nnc2ccc(-c3ccc(C)cc3)nn12,9.96,-0.64
CCCN(C)c1nccn2c(=O)n(CC(=O)Nc3cccc(C(C)=O)c3)nc12,10.12,-7.5
Cc1cccc(NC(=O)CSc2nnc3ccc(C(=O)Nc4cccc(F)c4)cn23)c1C,10.8,-1.92
Cc1c(Cl)cccc1-n1ccn2c(=O)n(Cc3c(F)cccc3Cl)nc2c1=O,-0.05,-8.85
COc1ccc(C(=O)CSc2nnc3c(=O)n(-c4ccccc4)ccn23)cc1OC,-10.93,-14.26
COc1ccccc1Cn1c(=O)c2sccc2n2c(=O)n(Cc3cccc(C)c3)nc12,10.55,0.66
Cc1ccc(-c2cc3c4nn(CC(=O)Nc5ccc(F)cc5)c(=O)n4ccn3n2)cc1C,-6.62,-8.95
COc1ccccc1Cn1c(=O)c2sccc2n2c(=O)n(Cc3cccc(Br)c3)nc12,-9.99,-1.02
Cc1ccccc1Oc1nccn2c(=O)n(CC(=O)Nc3ccc(Cl)c(Cl)c3)nc12,7.54,-4.77
Cc1nnc2ccc(S(=O)(=O)N(CC(=O)OC(C)(C)C)c3ccc4c(c3)OCO4)cn12,2.93,-7.09
Cc1ccc(Sc2nccn3c(=O)n(CC(=O)Nc4ccc(F)c(Cl)c4)nc23)c(C)c1,-12.28,-15.97
O=S(=O)(c1ccc2nncn2c1)N(Cc1cc(F)cc(F)c1)c1cc(F)cc(F)c1,-5.61,-4.65
Cc1ccc(NC(=O)Cn2nc3ccc(SC(C)C)nn3c2=O)cc1F,-3.37,-1.63
CCCCOc1ccc(-c2cc3c4nnc(SCC(=O)NCc5ccccc5)n4ccn3n2)cc1,-2.73,-6.82
Cc1ccc(F)cc1NC(=O)CSc1nnc2ccc(C(=O)Nc3cccc(F)c3)cn12,13.04,0.82
CC(C)c1ccc(NC(=O)Cn2nc3c(N4CCCC4)nccn3c2=O)cc1,2.8,-0.46
CCOc1ccc(-n2ccn3c(SCC(=O)Nc4ccc(Cl)cc4)nnc3c2=O)cc1,4.06,-5.21
O=S(=O)(Nc1ccc2c(c1)OCCO2)c1ccc2nncn2c1,11.97,-4.23
O=C(Cn1nc2c(Sc3ccccc3)nccn2c1=O)Nc1ccc(Br)cc1F,5.84,-2.08
COc1ccc2[nH]cc(C(=O)CSc3nnc4c(=O)n(-c5ccc(F)cc5)ccn34)c2c1,14.61,-2.83
